These results are taken from PubChem BioAssay AID434970 (Sanford-Burnham Center for Chemical Genomics, 2010).

Hit rate of the full screen: of about 11,000 compounds, about 310 (2.8%) were called active. Cut-off read from the data, not from the text of the source: active = activity change below about -85%; inactive = the rest. The entries come from a sample that favours actives as a whole.

For the experiment, the system named is intestinal alkaline phosphatase [Mus musculus]. In words: activators of mouse IAP, confirmation, biochemical, luminescence, single concentration (AID 434970). The note with it: purified mouse IAP, CDP-Star luminescence, 30 min, at 10 µM; activation factor: measured here: IAP activation factor, stronger effect = higher value; activity change, negative = activation: stronger effect = lower value.
As to `CN(C)S(=O)(=O)Oc1cccc(C(=O)Nc2ccc(Cl)cc2)c1`, the activation factor came to 0.992 and the activity change, negative = activation is 0.85% (inactive).

Take `O=C(NCC(=O)N(c1ccccc1)C(C(=O)NC1CCCCC1)c1ccncc1)c1ccco1` (centres undefined): the activation factor was found to be 1.01 and the activity change, negative = activation is -1.1% (inactive).

For the compound `Cc1cc(C)cc(NC(=O)NC2CCCCCCC2)c1`, the activation factor worked out at 3.37 and the activity change, negative = activation is -237% (active).

With `CC(NC(=O)c1ccco1)c1ccc2c(c1)OCCO2` (centres undefined), the activation factor came out at 0.968 and the activity change, negative = activation was 3.25% (inactive).

As for `CCOC(=O)c1ccc(NC(=O)CSc2nnc(C3CCCCC3)n2C)cc1`, the activation factor was found to be 0.933 and the activity change, negative = activation is 6.7% (inactive).

For `CCn1c(NCc2ccccn2)nc2ccccc21`, the activation factor was 0.877 and the activity change, negative = activation was 12.3% (inactive).

As for `Cc1ccc(S(=O)(=O)N(C)C[C@@H]2Oc3ccc(NC(=O)Nc4cccc5ccccc45)cc3C(=O)N([C@H](C)CO)C[C@H]2C)cc1`, the activation factor was found to be 2.13 and the activity change, negative = activation is -113% (active).

On to `Cc1ccc(-c2csc(N)n2)s1`, for which the activation factor was 0.219 and the activity change, negative = activation was 78% (inactive).

As to `O=C1c2ccccc2[C@@H]2C[C@@H](O)[C@H](Nc3cccc(Cl)n3)CCN12`, the activation factor was 1.01 and the activity change, negative = activation is -0.85% (inactive).

Turning to `O=C(Nc1cccc(-c2cccc(Cl)c2)c1)C1CCN(CC2CCOC2)CC1` (centres undefined), the activation factor turned out to be 2.32 and the activity change, negative = activation is -132% (active).

With `CCO/C(C)=C1\N=C(c2ccc(Cl)cc2)OC1=O`, the activation factor was 1.06 and the activity change, negative = activation was -5.85% (inactive).

Take `O=C(O)CC(c1cccc(Cl)c1)n1cccc1` (centres undefined): the activation factor is 0.964 and the activity change, negative = activation is 3.65% (inactive).

As for `CCOc1ccccc1NC(=O)c1cccc(NC(=O)CC(c2ccccc2)c2ccccc2)c1`, the activation factor turned out to be 1.39 and the activity change, negative = activation was -39.4% (inactive).

In the case of `C#CCOCCOCCOCCNc1nc(N2CCN(C(=O)CCCCCCCCCCNC(=O)[C@H]([C@@H](C)CC)n3cc(CCCCCN)nn3)CC2)nc(N2CCN(C(=O)CCCCCCCCCCNC(=O)[C@@H]([C@H](C)CC)n3cc(CCCCCN)nn3)CC2)n1`, the activation factor is 6.79 and the activity change, negative = activation was -579% (active).

Consider `Cc1ccccc1NC(=O)/C(=C\c1cccs1)NC(=O)c1ccccc1`, for which the activation factor was found to be 1.02 and the activity change, negative = activation is -1.5% (inactive).

On to `COc1ccc(NC(=O)Nc2ccc3c(c2)N(C)C(=O)CS3)cc1OC`, for which the activation factor came out at 1.48 and the activity change, negative = activation is -48.4% (inactive).

For `Cc1ccc2[nH]c(=O)c(C(c3nnnn3CC3CCCO3)N3CCCc4ccccc43)cc2c1` (centres undefined), the activation factor came out at 0.398 and the activity change, negative = activation was 60.2% (inactive).

As to `O=C(NNc1cccc(Cl)n1)Nc1ccccc1`, the activation factor amounted to 0.964 and the activity change, negative = activation is 3.55% (inactive).

For `FC(F)Sc1ccc(NC(=S)NC2CCCCC2)cc1`, the activation factor stood at 1.25 and the activity change, negative = activation was -24.7% (inactive).

As to `CC(=O)c1ccc(NC(=O)N2CCN(c3cccc(Cl)c3)CC2)cc1`, the activation factor is 1.08 and the activity change, negative = activation was -7.6% (inactive).

Consider `COc1cccc(NC(=O)Nc2cc(Cl)ccc2C)c1`, for which the activation factor came out at 1.41 and the activity change, negative = activation is -40.7% (inactive).

Take `CCN1C(=O)[C@H]2[C@H]3CN=C(SC)N3[C@@](CC)(C(=O)OC)[C@H]2C1=O`: the activation factor was 0.957 and the activity change, negative = activation is 4.3% (inactive).

As to `Cc1ccccc1NC1=C(Cl)C(=O)OC1OC(C)C` (centres undefined), the activation factor turned out to be 0.976 and the activity change, negative = activation was 2.45% (inactive).

Turning to `CCOC(=O)c1cnc(SCc2cccc(C)c2)nc1N`, the activation factor stood at 1.08 and the activity change, negative = activation is -7.85% (inactive).

As to `COc1ccc(NC(=O)Nc2ccc3c(c2)C(=O)N([C@H](C)CO)C[C@H](C)[C@@H](CN(C)C(=O)Nc2ccc(C(F)(F)F)cc2)O3)cc1`, the activation factor was 1.69 and the activity change, negative = activation is -68.8% (inactive).

As for `FC(F)Oc1ccc(NC(=S)NCc2ccccc2)cc1Cl`, the activation factor was 1.34 and the activity change, negative = activation is -34.3% (inactive).

As for `O=C(Nc1ccc(Br)c(Cl)c1)C1CC1`, the activation factor came to 1.01 and the activity change, negative = activation is -1.05% (inactive).

With `CSc1ccc(-c2nc(CSCC(=O)NCCCN3CCOCC3)c(C)o2)cc1`, the activation factor worked out at 0.847 and the activity change, negative = activation is 15.3% (inactive).

Turning to `COC(=O)c1ccccc1NC(=O)Nc1ccc2c(c1)OCO2`, the activation factor was 1.08 and the activity change, negative = activation is -8% (inactive).

With `CCCCNS(=O)(=O)CCNCCc1ccccc1`, the activation factor worked out at 1.1 and the activity change, negative = activation is -10.1% (inactive).

Consider `COCc1ccc(CN2CCC(C(=O)Nc3cccc(-c4cccc(Cl)c4)c3)CC2)o1`, for which the activation factor was found to be 4.36 and the activity change, negative = activation was -336% (active).

As to `Cc1csc(NC(=O)Nc2ccc(Cl)cc2)n1`, the activation factor amounted to 1.11 and the activity change, negative = activation is -11.1% (inactive).

With `COC(=O)c1oc2ccc(Cl)cc2c1N`, the activation factor was found to be 0.915 and the activity change, negative = activation is 8.55% (inactive).

Consider `Cc1ccc(S(=O)(=O)N2CCN(C(=O)CSc3nc4ccccc4c(=O)[nH]3)CC2)c(C)c1`, for which the activation factor amounted to 1.1 and the activity change, negative = activation is -10.3% (inactive).

As to `Cc1ccc(CNC(N)=S)cc1`, the activation factor was 1.06 and the activity change, negative = activation was -6.15% (inactive).

As to `CCc1ccc(NC(=O)c2sccc2-n2cccc2)cc1`, the activation factor turned out to be 1.04 and the activity change, negative = activation was -4.35% (inactive).

Turning to `Cc1onc(-c2ccccc2)c1C(=O)Nc1ccnn1C1CCCCC1`, the activation factor was 0.923 and the activity change, negative = activation is 7.65% (inactive).
